Screens from PubChem.
FEN1 inhibitor: inhibitors of human flap endonuclease 1 | Potency, µM (top dose mostly 114 µM), for the others: at the highest dose activity change, negative = inhibition, actives largely listed as inhibitors | 0.35% of 390,000 active | Recombinant FEN1 flap cleavage, fluorescence, 15 min | P39748 | AID 588795; further: on the % scale 0 is the no-effect control and ±100 the full control effect; nearly all actives have a fitted effect of over 65% in size
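Potency values derive from four-parameter Hill fits of normalized qHTS data. The reaction used 10 nM FEN1 preincubated 15 min at room temperature with compound, then 50 nM DNA substrate, read at 0 and 15 min.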
WRN helicase inh: WRN helicase (human) inhibition | AID 651768 | Q14191 | Potency, µM (top dose mostly 114 µM), for the others: top-dose activity change, negative = inhibition, actives largely listed as inhibitors | 0.46% of 360,000 active | WRN helicase unwinding, fluorescent forked duplex, kinetic; further: on the % scale 0 is the no-effect control and ±100 the full control effect; nearly all actives have a fitted effect of over 55% in size
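Kinetic red-fluorescence monitoring (525/598 nm) tracks WRN helicase activity after 100 nM fluorophore-quencher forked duplex and 2 mM ATP are added to 20 nM enzyme pretreated 15 min at room temperature with compound.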
Pol iota inh: DNA polymerase iota (human) inhibition; Potency, µM (top dose mostly 115 µM), without a hit: at the top dose activity, negative = inhibition, usual class: inhibitors; 1% of 390,000 active; AID 588590; Q9UNA4; Pol iota fluorescent replication assay, 10 min
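Pol iota at 10 nM preincubated 15 min with compounds at room temperature; reaction started with fluorescent substrate, 50 nM final. Fluorescence read kinetically at 0 and 10 min; buffer-only wells as negative control.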
Pol eta inh: blocks human DNA polymerase eta activity | Potency, µM (titrated, usually from 114 µM), inactives show at the top dose activity change, negative = inhibition, actives largely listed as inhibitors | recombinant Pol eta, fluorescent DNA replication assay | Q9Y253 | 1.2% of 390,000 active; further: on the % scale 0 is the no-effect control and ±100 the full control effect
Target sequence (Q9Y253 whole entry, looked up): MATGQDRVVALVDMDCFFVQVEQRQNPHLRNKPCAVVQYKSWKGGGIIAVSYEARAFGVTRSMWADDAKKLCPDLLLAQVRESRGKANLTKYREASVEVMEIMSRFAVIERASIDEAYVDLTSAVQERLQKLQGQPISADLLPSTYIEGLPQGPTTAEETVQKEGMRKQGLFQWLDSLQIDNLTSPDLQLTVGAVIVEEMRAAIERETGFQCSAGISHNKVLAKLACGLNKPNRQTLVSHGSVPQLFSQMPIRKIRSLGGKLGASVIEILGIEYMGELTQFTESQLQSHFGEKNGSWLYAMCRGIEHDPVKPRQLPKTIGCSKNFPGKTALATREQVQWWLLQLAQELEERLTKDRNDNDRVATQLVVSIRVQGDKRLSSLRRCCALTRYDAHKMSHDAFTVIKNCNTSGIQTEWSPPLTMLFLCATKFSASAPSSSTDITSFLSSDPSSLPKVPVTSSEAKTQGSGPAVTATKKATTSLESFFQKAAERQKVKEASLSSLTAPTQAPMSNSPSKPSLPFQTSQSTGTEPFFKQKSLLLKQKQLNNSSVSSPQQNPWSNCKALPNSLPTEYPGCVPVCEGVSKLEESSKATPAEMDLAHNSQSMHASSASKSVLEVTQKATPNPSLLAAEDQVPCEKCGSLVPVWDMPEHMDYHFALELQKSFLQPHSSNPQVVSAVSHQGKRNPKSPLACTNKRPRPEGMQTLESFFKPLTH
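Fluorescent replication assay: 50 nM final substrate added after a 15 min room-temperature compound preincubation with 10 nM enzyme. Signal taken at 0 min and again at 10 min.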
POLK inh: DNA polymerase kappa (human) inhibition; Q9UBT6; purified Pol kappa, fluorescent DNA synthesis assay, 10 min; Potency, µM (highest dose often 107 µM), for inactives: at the highest dose activity, negative = inhibition, most hits filed as inhibitors; 0.53% of 400,000 active; AID 588579; further: on the % scale 0 is the no-effect control and ±100 the full control effect
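Inhibition of 10 nM Pol kappa is measured by a fluorescent read-out at 0 and 10 min following addition of 50 nM substrate (final), with a 15-min room-temperature compound preincubation.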
Pol beta inh: DNA polymerase beta (human) inhibition. Potency, µM (series often up to 114 µM), without a hit: at the top dose activity change, negative = inhibition, actives largely listed as inhibitors. 1.3% of 340,000 active. Pol beta primer extension/strand displacement, fluorescence kinetic. P06746; further: on the % scale 0 is the no-effect control and ±100 the full control effect
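Values derive from four-parameter Hill fits of normalized kinetic data: reads at 0 and 10 min following addition of 50 nM substrate to 10 nM Pol beta preincubated 15 min with compound.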
Active calls of the source: *; ? = inconclusive; nt = no result given; ! = not active in a repeat; [ ] = another dose, or the depositor's remark. Most compounds without a hit are left out; they make up all but 2.4% or so of the library. The call rests on the fitted dose curve; in most records, active means well fitted curve in the direction sought with a large enough effect; inconclusive means small, poorly fitted or top-dose-only effect, or another doubt; inactive means no such curve, though single readings can be large; an effect the other way counts as inactive or inconclusive. Potency means the concentration at half of the fitted maximal effect.

SMILES	FEN1 inhibitor	WRN helicase inh	Pol iota inh	Pol eta inh	POLK inh	Pol beta inh
Cc1cc(C)nc(NS(=O)(=O)c2ccc(NS(=O)(=O)c3ccc(C#N)cc3)cc2)n1	5%	-31%	-7%	-13%	-3%	11%
CCCCOC(=O)c1ccc(Nc2nc3ccccc3c3nnc(C)n23)cc1	-7%	nt	24%	-24%	4%	5%
CN1CCN(C2=C(NS(=O)(=O)c3ccccc3)C(=O)c3ccccc3C2=O)CC1	12%	0%[57.1 µM]	30%	10%	-10%	6%
O=C(COc1ccccc1/C=C1\SC(=O)NC1=O)Nc1ccc(F)cc1	-16%	-19%[57.1 µM]	52%	71µM*	-7%	?
COC(=O)C1N2C(=O)[C@@H](NC(=O)COc3ccccc3)[C@H]2SC1(C)C (stereo partly specified)	3%	-2%	79µM*!	-6%	14%	nt
Cc1ccc2cccc(O)c2n1	13%	nt	25%	nt	-7%	nt
O=NCc1ccc([N+](=O)[O-])o1	nt	nt	nt	nt	-2%[60.1 µM]	nt
C[n+]1cc2c3c(ccc2c2ccc4cc5c(cc4c21)OCO5)OCO3	11µM*	nt	28µM*	?	-11%[60.1 µM]	7.9µM*
O=C(N/N=C/C=C/c1ccc([N+](=O)[O-])cc1)c1cccs1	-24%	?	?	?	-16%	7.1µM*
CN(C)c1ccc(/C=C/c2cc[n+](C)c3ccc4ccccc4c23)cc1	?	nt	-8%	nt	-34%	nt
CC[C@H](C)[C@H](NC(=O)[C@H](CC(C)C)NC(=O)[C@H](CO)NC(=O)[C@H](CCC(=O)O)NC(=O)[C@H](CC(C)C)NC(=O)[C@H](Cc1ccc(O)cc1)NC(=O)[C@H](CCCCN)NC(=O)[C@H](CCCCN)NC(=O)[C@H](C)NC(=O)[C@H](CO)NC(=O)[C@H](CC(C)C)NC(=O)[C@H](CCC(N)=O)NC(=O)CNC(=O)[C@H](CC(C)C)NC(=O)[C@H](CC(C)C)NC(=O)[C@H](CCCNC(=N)N)NC(=O)[C@H](CO)NC(=O)[C@H](Cc1ccccc1)NC(=O)[C@H](CC(=O)O)NC(=O)[C@H](CO)NC(=O)[C@@H](NC(=O)[C@H](Cc1ccccc1)NC(=O)[C@@H](NC(=O)CNC(=O)[C@H](CC(=O)O)NC(=O)[C@H](C)NC(=O)[C@@H](N)Cc1cnc[nH]1)C(C)C)[C@@H](C)O)C(N)=O	nt	nt	nt	nt	18%[60.1 µM]	nt
CCOC(=O)C1=C(O)/C(=C/c2cn(CC(=O)NCC3CCCO3)c3ccccc23)SC1=Nc1ccc(C)cc1 (stereo unspecified)	-9%	-14%	?	14µM*	-18%	nt
O=C(NCc1ccco1)C1CC2CCC1C2 (stereo unspecified)	-2%	-9%[57.1 µM]	89µM*	-18%	-10%	-1%
Cc1ccccc1C(=O)N1CCc2cc(-c3nc(NC(=O)Cc4ccc5c(c4)OCO5)sc3C)ccc21	8%	0%	4%	1%	-16%	0.25µM*
CCn1c(=O)n(C2=C(CO)CN(CC3CCCCCCC3)CC2)c2ccccc21	nt	nt	nt	nt	4%[60.1 µM]	nt
COc1cccc2nccc(/C=C/c3ccc(N(C)C)cc3)c12	-16%	nt	?	nt	-20%	nt
O=C1C(=O)c2ccccc2C(O)=C1CCCCl	?	13%	14µM*	?	-9%	30%
COC(=O)c1ccc(COc2ccc(/C=C(\C#N)c3nc4ccccc4[nH]3)cc2OC)o1	-11%	?	24%	?	-18%	8.9µM*
CCNc1ncc2nc(-c3ccccc3)c(=O)n(Cc3cccc(OC)c3)c2n1	nt	nt	nt	nt	-4%[60.1 µM]	nt
CCN(c1ncnc2c1cnn2-c1cc(Cl)ccc1C)C1CCCCC1	8%	nt	-10%	-15%	-1%[60.1 µM]	0%
CCc1ccc(NC(=O)CSc2nc3n[nH]c(C)c3c(=N)n2-c2ccccc2C)cc1	-4%	nt	89µM*	16%	-16%[60.1 µM]	6%
CC(=O)N1CCc2c(sc3c2c(=O)n(CCc2ccccc2)c(=O)n3Cc2cccc(C)c2)C1	1%	nt	10%	-17%	-15%	35%
Cc1ccc(-n2ncc3c(NCCC4=CCCCC4)ncnc32)cc1C	-1%	nt	-5%	-11%	-8%[60.1 µM]	4%
NC(=O)C1CCN(C2=C(NS(=O)(=O)c3ccccc3)C(=O)c3ccccc3C2=O)CC1	6%	4%	29%	2%	-9%	9%
COc1ccc(C(c2c(C)[nH][nH]c2=O)c2c(C)[nH][nH]c2=O)cc1Br	-12%	-15%	?	-12%	-4%	14%
SMILES	FEN1 inhibitor	WRN helicase inh	Pol iota inh	Pol eta inh	POLK inh	Pol beta inh
O=c1c2ccccc2sn1-c1nccs1	?	25µM*	61%	-5%	6%	-8%
COc1ccc(/C=C2/SC(=S)N(NS(=O)(=O)c3ccc(C)cc3)C2=O)cc1	?	-13%[11.6 µM]	?	79µM*	-15%	?
O=C(C[n+]1ccccc1Br)c1ccc2c(c1)CCCC2	-21%	nt	71µM*	nt	?	nt
N#C/C(=C\c1ccc(O)c(O)c1)C(=O)N1CCc2ccccc21	?	18µM*	?	40µM*	0%	nt
COc1ccc(-n2c(Cc3cccn3C)nnc2SCC(=O)NCc2ccco2)cc1	10%	4%[11.6 µM]	?	-7%	?	40µM*
Cc1ccc(C)c(S(=O)(=O)N2CCN(C(=O)/C=C/c3ccco3)CC2)c1	-31%	-25%	28µM*	35µM*	50µM*	nt
COc1ccc(/C=C/C(=O)NC(=S)Nc2ccc(S(=O)(=O)Nc3cc(C)on3)cc2)cc1	4%	-32%	?	?	-6%	-15%
NCCCC[C@@H]1NC(=O)c2cc([N+](=O)[O-])cc(F)c2NCCCC[C@@H](C(N)=O)NC(=O)CNC1=O	?	-2%	21%	-26%	7%	-1%
CC(C)c1onc(-c2c(Cl)cccc2Cl)c1COc1ccc(/C=C/c2cccc(C(=O)O)c2)c(Cl)c1	nt	nt	nt	nt	30µM*	nt
C1=Nc2ccccc2/C1=C/c1c[nH]c2ccccc12	-7%	nt	80%	nt	-13%	nt
CC(=O)Nc1ccc(OCC(O)CN2CCN(c3ccc(C)c(Cl)c3)CC2)cc1 (stereo unspecified)	0%	-1%	89µM*	-10%	-5%	6%
NC(=S)NS(=O)(=O)c1ccc(N)cc1	nt	nt	nt	nt	5%[19.4 µM]	nt
NOCc1ccccc1	nt	nt	nt	nt	10%[60.1 µM]	nt
CCN(CC)CCn1nc2c3c(cccc3c1=O)-c1ccccc1-2	?	-1%[11.6 µM]	?	-10%	-64%	10µM*
C=CSc1sc(Cl)c(N(C)C)c1[N+](=O)[O-]	-2%	-1%	23%	-2%	-9%	11%
CCOC(=O)C(C(C)=O)C(c1ccc(OC)cc1)C(C(C)=O)C(=O)OCC (stereo unspecified)	1%	-22%	18%	3%	-1%	-22%
N#CC(C#N)=C1C=CC=CN1/C(=C\c1ccco1)C(=O)c1ccc(Cl)cc1	-14%	22µM*	?	-13%	-19%	1%
COc1ccc(NC(=O)Cn2nnc(C(=O)NCCc3ccccc3)c2N)c(OC)c1	?	-1%[11.6 µM]	?	35µM*	-8%	-25%
COc1ccc2c(C)c(CC(=O)NCc3ccccc3Cl)c(=O)oc2c1OC	14%	nt	-7%	-1%	-14%	45µM*
Nc1ccccc1NC(=O)c1ccc(CNC(=O)OCc2cccnc2)cc1	nt	nt	nt	nt	1%[60.1 µM]	nt
